The full data set covers some 7,900 targets. This sample favours those with a hit. About 0.6% of all pairs of compound and target were hits.
Compound: c1cn2cc(-c3ccc4cn[nH]c4c3)nc(Nc3ccc(N4CCOCC4)cc3)c2n1 [entospletinib]
Test: log2 fold change, soluble protein after heating vs DMSO (PISA); higher = thermal stabilisation; K562 cells, 10 uM, 30 min; active = over 0.2 and 3.5 SD of the protein, either way, in both replicates (recomputed)
In short: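 K562 cells (2×10^6 cells/mL) were treated with 10 μM compound for 30 min, and aliquots were heated for 3 min over 48°C-58°C. Pooled aliquots were extracted in PBS with 0.5% NP-40 at 4°C, and the supernatant after 21,000xg for 90 min was measured by TMTpro 16plex LC-MS/MS with channel sums equalised. Reported thermal stability, relative to control samples and from duplicates, is a log2 fold change.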

UniProt Q96LU5, sequence (Q96LU5 whole entry, looked up): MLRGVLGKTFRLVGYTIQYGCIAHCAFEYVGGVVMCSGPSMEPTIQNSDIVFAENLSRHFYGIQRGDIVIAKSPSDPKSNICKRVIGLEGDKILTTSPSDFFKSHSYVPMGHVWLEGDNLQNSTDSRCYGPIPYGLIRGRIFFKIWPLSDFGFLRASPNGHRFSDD
UniProt Q32MZ4, sequence (Q32MZ4 whole entry, looked up): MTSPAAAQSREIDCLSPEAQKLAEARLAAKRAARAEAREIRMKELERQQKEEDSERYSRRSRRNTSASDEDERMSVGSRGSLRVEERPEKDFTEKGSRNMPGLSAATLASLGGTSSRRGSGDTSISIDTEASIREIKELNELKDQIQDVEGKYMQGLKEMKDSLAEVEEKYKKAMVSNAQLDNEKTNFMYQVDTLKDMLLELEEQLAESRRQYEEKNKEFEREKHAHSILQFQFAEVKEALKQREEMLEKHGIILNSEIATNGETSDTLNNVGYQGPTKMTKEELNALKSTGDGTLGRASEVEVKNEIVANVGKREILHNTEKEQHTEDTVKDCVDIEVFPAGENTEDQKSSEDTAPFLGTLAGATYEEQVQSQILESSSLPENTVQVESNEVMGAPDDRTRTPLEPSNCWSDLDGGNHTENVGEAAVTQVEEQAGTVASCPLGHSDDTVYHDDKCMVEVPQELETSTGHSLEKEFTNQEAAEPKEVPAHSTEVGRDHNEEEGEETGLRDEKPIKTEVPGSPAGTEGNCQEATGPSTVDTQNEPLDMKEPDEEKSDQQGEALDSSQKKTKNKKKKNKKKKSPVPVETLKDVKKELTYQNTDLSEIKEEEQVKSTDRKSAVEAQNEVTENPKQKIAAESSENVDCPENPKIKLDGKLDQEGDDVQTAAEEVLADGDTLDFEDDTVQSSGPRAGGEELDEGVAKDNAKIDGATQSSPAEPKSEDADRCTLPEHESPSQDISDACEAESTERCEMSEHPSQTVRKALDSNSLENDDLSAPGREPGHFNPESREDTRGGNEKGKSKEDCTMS
UniProt P13473, sequence (P13473 whole entry, looked up): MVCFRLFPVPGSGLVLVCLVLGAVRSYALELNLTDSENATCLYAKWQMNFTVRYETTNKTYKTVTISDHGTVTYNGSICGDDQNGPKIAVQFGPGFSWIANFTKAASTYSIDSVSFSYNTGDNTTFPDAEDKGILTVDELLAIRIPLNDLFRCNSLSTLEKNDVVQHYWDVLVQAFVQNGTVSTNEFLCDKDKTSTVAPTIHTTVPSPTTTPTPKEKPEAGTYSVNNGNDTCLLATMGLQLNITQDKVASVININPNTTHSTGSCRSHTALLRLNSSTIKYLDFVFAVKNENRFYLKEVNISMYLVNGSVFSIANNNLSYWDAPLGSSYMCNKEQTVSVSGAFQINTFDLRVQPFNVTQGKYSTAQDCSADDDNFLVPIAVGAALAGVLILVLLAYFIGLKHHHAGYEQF
UniProt Q8TBB5, sequence (Q8TBB5 whole entry, looked up): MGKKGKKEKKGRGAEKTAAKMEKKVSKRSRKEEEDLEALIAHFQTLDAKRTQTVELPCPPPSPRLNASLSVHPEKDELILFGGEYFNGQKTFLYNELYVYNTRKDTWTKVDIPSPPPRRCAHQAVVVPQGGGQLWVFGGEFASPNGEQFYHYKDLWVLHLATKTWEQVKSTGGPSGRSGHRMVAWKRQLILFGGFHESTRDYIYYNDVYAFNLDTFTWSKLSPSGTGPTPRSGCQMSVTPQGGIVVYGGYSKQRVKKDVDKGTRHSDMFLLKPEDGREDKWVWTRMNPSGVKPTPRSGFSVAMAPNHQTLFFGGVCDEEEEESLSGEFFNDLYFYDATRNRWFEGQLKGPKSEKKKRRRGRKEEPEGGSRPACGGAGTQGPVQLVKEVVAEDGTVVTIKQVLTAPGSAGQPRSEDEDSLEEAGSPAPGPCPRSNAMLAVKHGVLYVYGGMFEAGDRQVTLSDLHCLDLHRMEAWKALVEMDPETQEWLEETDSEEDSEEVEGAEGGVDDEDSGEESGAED
UniProt Q9BU23, sequence (Q9BU23 whole entry, looked up): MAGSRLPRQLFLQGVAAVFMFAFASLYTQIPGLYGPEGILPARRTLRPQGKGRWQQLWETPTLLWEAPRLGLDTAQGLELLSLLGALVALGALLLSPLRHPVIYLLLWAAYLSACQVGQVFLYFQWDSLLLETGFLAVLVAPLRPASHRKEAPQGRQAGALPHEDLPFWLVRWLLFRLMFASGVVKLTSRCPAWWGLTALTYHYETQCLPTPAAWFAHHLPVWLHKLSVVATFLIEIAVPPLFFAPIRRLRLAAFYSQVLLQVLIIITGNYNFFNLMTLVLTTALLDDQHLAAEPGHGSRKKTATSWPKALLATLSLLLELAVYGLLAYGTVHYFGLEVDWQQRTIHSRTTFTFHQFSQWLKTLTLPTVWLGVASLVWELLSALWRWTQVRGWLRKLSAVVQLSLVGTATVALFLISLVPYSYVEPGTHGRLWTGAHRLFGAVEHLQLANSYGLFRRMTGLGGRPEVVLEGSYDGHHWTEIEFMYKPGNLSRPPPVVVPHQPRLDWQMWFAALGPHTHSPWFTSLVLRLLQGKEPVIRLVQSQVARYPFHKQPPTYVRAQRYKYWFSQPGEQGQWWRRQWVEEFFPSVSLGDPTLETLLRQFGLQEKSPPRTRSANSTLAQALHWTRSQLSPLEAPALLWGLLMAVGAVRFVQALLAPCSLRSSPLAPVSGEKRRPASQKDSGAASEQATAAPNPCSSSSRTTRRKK
UniProt Q96G25, sequence (Q96G25 whole entry, looked up): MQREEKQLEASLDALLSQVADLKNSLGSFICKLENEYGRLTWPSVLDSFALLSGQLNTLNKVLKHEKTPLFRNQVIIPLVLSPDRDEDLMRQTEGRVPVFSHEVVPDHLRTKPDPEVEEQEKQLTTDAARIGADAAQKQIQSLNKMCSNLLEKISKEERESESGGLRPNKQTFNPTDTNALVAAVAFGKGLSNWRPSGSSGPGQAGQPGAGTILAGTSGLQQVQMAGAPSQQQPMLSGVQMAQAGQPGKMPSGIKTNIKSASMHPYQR
UniProt Q71SY5, sequence (Q71SY5 whole entry, looked up): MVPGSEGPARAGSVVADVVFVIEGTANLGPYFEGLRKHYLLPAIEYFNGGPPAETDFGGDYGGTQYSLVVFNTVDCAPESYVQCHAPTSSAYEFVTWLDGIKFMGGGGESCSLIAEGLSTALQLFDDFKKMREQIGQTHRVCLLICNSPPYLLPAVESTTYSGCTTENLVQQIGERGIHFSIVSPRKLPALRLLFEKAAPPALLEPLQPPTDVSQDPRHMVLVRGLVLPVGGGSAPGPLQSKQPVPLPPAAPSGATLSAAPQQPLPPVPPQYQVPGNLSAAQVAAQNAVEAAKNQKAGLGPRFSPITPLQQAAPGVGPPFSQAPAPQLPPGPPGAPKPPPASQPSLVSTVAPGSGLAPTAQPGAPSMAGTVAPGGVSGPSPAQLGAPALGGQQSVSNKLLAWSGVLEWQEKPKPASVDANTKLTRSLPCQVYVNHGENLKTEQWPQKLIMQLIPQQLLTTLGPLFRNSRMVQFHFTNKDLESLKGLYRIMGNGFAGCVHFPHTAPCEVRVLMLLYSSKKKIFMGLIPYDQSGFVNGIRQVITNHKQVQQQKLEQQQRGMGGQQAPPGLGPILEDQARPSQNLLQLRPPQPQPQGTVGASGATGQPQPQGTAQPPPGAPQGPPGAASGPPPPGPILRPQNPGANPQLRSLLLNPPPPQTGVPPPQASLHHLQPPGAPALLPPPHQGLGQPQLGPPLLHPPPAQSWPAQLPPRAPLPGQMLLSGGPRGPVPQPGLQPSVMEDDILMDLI
UniProt P46734, sequence (P46734 whole entry, looked up): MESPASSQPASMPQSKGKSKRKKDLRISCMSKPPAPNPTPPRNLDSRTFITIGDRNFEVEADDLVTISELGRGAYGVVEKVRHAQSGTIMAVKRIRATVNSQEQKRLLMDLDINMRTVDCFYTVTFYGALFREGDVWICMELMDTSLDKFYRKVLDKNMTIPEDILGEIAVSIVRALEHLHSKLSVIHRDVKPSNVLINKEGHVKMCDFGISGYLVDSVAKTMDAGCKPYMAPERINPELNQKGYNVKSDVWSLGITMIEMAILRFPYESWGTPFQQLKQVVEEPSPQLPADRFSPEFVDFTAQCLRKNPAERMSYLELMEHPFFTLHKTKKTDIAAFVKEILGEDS

| Target | log2 fold change |
| --- | --- |
| LMF2 (UniProt Q9BU23) | -0.019 (inactive) |
| LAMP2 isoform 2 (UniProt P13473) | 0.033 (inactive) |
| LRRFIP1 (UniProt Q32MZ4) | 0.004 (inactive) |
| MAP2K3 isoform 3 (UniProt P46734) | 0.013 (inactive) |
| MAP4K4 isoform 6 (UniProt O95819) | -0.103 (inactive) |
| KPNA6 (UniProt O60684) | -0.021 (inactive) |
| IMMP1L (UniProt Q96LU5) | -0.172 (inactive) |
| MED8 isoform 2 (UniProt Q96G25) | 0.034 (inactive) |
| IWS1 (UniProt Q96ST2) | 0.159 (inactive) |
| MED25 isoform 3 (UniProt Q71SY5) | -0.01 (inactive) |
| KLHDC4 (UniProt Q8TBB5) | 0.065 (inactive) |
